Test results: ChEMBL document CHEMBL1961873, “Compounds: GSK PKIS; Assays: Nanosyn kinase panel” (2012)

Assays:
[1] = target: Mitogen-activated protein kinase kinase kinase kinase 4 (Homo sapiens) (UniProt O95819); conditions: at 1 µM;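 further: reported figure is an averaged inhibition value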
[2] = target: Dual specificity mitogen-activated protein kinase kinase 1 (Homo sapiens) (UniProt Q02750); conditions: at 0.1 µM
[3] = target: Dual specificity mitogen-activated protein kinase kinase 1 (Homo sapiens) (UniProt Q02750); conditions: at 1 µM
[4] = target: Misshapen-like kinase 1 (Homo sapiens) (UniProt Q8N4C8); conditions: at 0.1 µM
Misshapen-like kinase 1 (Homo sapiens), sequence (Q8N4C8 whole entry, looked up): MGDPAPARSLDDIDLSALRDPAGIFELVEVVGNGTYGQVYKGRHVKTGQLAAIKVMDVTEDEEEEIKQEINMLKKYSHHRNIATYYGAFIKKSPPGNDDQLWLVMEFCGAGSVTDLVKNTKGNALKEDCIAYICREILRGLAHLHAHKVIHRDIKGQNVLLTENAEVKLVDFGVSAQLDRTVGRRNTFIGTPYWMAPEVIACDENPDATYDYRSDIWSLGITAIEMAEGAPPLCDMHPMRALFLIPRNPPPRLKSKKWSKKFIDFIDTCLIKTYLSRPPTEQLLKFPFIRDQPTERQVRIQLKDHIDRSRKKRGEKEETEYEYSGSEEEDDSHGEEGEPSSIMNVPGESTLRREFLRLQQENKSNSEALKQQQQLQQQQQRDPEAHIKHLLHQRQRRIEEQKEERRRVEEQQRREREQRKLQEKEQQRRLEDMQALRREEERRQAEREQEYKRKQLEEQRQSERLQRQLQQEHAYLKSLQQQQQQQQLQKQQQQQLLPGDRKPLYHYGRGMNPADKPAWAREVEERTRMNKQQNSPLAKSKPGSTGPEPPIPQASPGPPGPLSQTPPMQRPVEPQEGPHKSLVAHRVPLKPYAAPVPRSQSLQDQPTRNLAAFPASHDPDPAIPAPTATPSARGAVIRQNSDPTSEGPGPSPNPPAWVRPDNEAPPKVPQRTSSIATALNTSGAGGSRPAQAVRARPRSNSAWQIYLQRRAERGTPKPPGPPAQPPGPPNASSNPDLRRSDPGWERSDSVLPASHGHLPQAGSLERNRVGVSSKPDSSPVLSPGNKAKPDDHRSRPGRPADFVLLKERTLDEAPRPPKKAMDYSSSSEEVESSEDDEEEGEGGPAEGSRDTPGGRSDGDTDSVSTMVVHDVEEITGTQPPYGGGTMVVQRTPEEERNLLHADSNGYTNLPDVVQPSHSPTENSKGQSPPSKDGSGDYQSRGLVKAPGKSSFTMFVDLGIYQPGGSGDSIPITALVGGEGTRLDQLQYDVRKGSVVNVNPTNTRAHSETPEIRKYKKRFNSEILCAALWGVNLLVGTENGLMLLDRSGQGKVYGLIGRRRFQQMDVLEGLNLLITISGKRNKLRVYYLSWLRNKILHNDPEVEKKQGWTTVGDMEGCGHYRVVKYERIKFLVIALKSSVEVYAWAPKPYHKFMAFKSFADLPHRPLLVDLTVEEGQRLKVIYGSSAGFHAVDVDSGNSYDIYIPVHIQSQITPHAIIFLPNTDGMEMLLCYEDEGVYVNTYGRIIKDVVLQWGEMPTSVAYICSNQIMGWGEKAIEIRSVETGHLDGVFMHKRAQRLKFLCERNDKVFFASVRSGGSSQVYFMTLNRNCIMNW

[5] = target: Misshapen-like kinase 1 (Homo sapiens) (UniProt Q8N4C8); conditions: at 1 µM
[6] = target: T1, Serine/threonine-protein kinase 4 (Homo sapiens) (UniProt Q13043); conditions: at 0.1 µM
T1 sequence (whole entry): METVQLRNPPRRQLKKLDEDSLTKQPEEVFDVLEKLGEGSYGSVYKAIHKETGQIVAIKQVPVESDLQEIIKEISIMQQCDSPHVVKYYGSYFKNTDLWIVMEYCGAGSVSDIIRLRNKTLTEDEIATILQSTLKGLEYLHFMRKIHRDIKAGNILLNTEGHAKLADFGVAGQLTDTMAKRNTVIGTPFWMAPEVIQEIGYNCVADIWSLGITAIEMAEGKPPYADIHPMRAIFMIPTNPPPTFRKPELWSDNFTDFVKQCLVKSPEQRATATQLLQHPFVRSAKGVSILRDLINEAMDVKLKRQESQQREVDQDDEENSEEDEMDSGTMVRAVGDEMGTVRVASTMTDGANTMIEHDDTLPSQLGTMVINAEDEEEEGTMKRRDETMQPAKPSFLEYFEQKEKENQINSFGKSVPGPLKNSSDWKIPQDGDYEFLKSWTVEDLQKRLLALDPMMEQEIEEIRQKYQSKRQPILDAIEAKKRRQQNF

[7] = target: T1, Serine/threonine-protein kinase 4 (Homo sapiens); conditions: at 1 µM
[8] = target: T2, Serine/threonine-protein kinase 3 (Homo sapiens) (UniProt Q13188); conditions: at 0.1 µM
T2 sequence (whole entry): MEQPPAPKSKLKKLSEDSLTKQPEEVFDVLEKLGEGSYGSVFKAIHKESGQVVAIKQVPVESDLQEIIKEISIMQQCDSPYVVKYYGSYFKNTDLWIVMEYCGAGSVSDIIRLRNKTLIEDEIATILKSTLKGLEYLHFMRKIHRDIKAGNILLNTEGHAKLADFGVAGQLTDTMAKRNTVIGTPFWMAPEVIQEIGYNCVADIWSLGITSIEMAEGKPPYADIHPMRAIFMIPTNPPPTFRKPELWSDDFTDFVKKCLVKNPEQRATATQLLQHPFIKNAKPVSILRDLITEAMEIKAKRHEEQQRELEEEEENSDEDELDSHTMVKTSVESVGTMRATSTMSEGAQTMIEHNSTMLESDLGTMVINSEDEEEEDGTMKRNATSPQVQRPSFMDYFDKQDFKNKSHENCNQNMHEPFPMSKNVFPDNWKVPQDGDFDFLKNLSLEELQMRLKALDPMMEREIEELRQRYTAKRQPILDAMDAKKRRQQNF

[9] = target: T2, Serine/threonine-protein kinase 3 (Homo sapiens); conditions: at 1 µM
[10] = target: Serine/threonine-protein kinase 26 (Homo sapiens) (UniProt Q9P289); conditions: at 0.1 µM
Serine/threonine-protein kinase 26 (Homo sapiens), sequence (Q9P289 2-416 limits assumed): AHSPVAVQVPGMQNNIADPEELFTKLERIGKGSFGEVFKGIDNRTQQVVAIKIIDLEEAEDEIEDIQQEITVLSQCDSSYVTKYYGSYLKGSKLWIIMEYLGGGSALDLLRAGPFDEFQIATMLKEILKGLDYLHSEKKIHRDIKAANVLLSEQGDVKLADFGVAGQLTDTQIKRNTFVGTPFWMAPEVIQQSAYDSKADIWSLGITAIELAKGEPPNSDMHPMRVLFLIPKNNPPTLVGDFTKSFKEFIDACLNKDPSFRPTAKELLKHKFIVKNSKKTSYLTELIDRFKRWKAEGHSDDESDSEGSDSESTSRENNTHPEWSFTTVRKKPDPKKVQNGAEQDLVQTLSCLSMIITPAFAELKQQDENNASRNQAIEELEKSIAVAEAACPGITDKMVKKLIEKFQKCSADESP

Mitogen-activated protein kinase kinase kinase kinase 4 (Homo sapiens), sequence (O95819 2-1239 limits assumed): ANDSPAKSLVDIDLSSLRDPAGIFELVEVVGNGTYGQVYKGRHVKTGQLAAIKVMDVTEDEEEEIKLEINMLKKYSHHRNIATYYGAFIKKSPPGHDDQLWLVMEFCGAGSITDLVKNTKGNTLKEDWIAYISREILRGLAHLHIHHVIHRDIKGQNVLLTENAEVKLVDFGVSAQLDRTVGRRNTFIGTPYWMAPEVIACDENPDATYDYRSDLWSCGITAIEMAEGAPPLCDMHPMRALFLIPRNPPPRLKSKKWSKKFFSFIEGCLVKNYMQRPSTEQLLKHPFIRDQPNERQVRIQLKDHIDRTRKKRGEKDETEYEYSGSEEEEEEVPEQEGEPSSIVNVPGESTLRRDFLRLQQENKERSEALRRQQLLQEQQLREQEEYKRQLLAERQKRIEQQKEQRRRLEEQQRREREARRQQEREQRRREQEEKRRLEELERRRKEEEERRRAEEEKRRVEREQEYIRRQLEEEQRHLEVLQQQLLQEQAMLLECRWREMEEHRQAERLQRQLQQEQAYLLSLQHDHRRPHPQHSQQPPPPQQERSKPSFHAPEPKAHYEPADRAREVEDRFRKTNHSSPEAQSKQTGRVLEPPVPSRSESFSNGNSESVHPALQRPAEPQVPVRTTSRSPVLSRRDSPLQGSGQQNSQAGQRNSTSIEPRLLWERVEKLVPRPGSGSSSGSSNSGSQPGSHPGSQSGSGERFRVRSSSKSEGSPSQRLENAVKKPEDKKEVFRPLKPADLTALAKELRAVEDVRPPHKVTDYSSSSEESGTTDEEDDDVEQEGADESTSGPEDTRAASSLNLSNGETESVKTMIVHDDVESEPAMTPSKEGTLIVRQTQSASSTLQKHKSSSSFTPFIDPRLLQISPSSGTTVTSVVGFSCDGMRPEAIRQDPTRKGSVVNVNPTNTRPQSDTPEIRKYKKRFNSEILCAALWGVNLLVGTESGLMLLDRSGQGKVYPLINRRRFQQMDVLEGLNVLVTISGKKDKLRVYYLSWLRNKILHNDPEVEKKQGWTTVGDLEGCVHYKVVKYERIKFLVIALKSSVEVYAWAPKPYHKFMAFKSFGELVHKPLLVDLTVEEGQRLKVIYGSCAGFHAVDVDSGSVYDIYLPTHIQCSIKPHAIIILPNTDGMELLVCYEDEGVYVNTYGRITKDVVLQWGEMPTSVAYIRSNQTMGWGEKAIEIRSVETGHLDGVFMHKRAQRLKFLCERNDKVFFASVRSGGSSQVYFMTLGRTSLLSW
Dual specificity mitogen-activated protein kinase kinase 1 (Homo sapiens), sequence (Q02750 whole entry): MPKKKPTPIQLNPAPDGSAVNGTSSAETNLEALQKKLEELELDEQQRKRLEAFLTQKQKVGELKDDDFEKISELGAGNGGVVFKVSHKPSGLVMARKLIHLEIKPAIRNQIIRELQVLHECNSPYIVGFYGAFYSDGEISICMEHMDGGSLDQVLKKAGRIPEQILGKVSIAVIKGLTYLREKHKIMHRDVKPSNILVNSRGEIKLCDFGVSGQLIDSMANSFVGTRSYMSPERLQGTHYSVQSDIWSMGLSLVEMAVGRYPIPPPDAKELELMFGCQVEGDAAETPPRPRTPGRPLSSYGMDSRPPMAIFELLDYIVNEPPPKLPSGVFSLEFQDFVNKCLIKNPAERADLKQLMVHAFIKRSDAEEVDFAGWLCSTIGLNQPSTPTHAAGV

Compound | inhibition [1] | inhibition [2] | inhibition [3] | inhibition [4] | inhibition [5] | inhibition [6] | inhibition [7] | inhibition [8] | inhibition [9] | inhibition [10]
Nc1nccc(-c2c(-c3ccc(F)cc3)nn3cc(C(F)(F)F)ccc23)n1 | 2.37% | 1.8% | 0.93% | 1.74% | 1.52% | 0.23% | -0.05% | -0.79% | -0.81% | 0.43%
CCOc1nccc2c1nc(-c1nonc1N)n2CC | 14.3% | 3.44% | 3.14% | 5.33% | 13.8% | 12.1% | 22.7% | 11.4% | 21.8% | 0.4%
Nc1ccc(C#Cc2cncnc2Nc2ccc(OCc3cccc(F)c3)c(Cl)c2)cc1 | 0.49% | 2.6% | 3.23% | 3.73% | 1.66% | 2.07% | 2.02% | 3.2% | 4.05% | -0.87%
Cc1ccc2c(c1)/C(=N/Nc1ccc(S(N)(=O)=O)cc1)C(=O)N2 | 72.3% | 0.13% | 1.05% | 16.2% | 61.8% | 16.4% | 65.9% | 11% | 55% | 0.66%
Cc1ccc(O)cc1Nc1ccnc2ccc(S(C)(=O)=O)cc12 | 35.1% | 7.84% | 8.37% | 10.4% | 30.5% | 4.65% | 8.35% | 5.45% | 8.06% | -0.99%
N#Cc1cccc(Nc2nccc(-c3cnn4ncccc34)n2)c1 | 64.3% | 19.5% | 63% | 16.6% | 53.4% | 8.96% | 27.6% | 7.72% | 24.4% | -0.39%
NC(=O)c1sc(-n2cnc3ccccc32)cc1OCc1ccccc1Br | 11.3% | 3.81% | 4.35% | 5.6% | 9.1% | 1.82% | 7.07% | 4.03% | 5.83% | -1.18%
Cc1ccc(C(=O)NC2CC2)cc1-c1ccc2[nH]ncc2c1 | -0.85% | -3.43% | -3.98% | -4.28% | -1.78% | -2.09% | 1.26% | -4.71% | -2.04% | -0.05%
Cc1ccc2c(-c3ccnc(Nc4cccc(C(F)(F)F)c4)n3)c(-c3ccccc3)nn2n1 | 46.8% | 5.35% | 7.59% | 8.79% | 38.2% | 3.51% | 7.31% | 5.68% | 6.69% | 0.2%
Cc1cc(O)cc(C)c1/C=C/c1cncc(C(=O)N(C)C)c1 | 12.6% | 2.74% | 2.6% | 6.61% | 11.7% | 3.39% | 3.11% | 3.57% | 2.26% | 0.08%
COC(=O)Nc1nc2cc(Oc3ccc(NC(=O)Nc4cccc(Br)c4)cc3)ccc2[nH]1 | 5.51% | 5.03% | 4% | 4.61% | 5.66% | 3.52% | 2.71% | 3.41% | 3.92% | 0.49%
CN(C)CCCn1c(-c2nonc2N)nc2cnccc21 | 6.52% | 4.6% | 3.75% | 5.65% | 6.29% | 4.23% | 4.03% | 3.78% | 4.52% | -1.82%
CN(C)C(=O)O[C@H]1CN[C@H](C#Cc2cc3ncnc(Nc4ccc(OCc5cccc(F)c5)c(Cl)c4)c3s2)C1 | 4.23% | 1.29% | 2.35% | 3.51% | 3.5% | 2.1% | 4.55% | 2.81% | 3% | -0.23%
O=C(Nc1ccc(Oc2ccc3[nH]c(NC(=O)c4ccco4)nc3c2)cc1)Nc1cc(C(F)(F)F)ccc1F | 5.1% | 0.55% | 1.24% | 0.49% | -0.52% | -0.01% | 0.17% | -1.13% | -0.98% | 0.66%
CN1CCN(C(=O)c2ccc(NC(=O)Nc3ccc(N(C)c4ccnc(Nc5ccc(CS(C)(=O)=O)cc5)n4)cc3)cc2)CC1 | 58.6% | 1.05% | 10.8% | 7.54% | 42.4% | 16.1% | 60.9% | 6.27% | 28.3% | 1.7%
CC(C)c1ccc(Nc2nccc(-c3cnn4ncccc34)n2)cc1 | 18.7% | 2.79% | 9.57% | 3.97% | 14.6% | 4.71% | 20.1% | 5.07% | 18.6% | 0.23%
NS(=O)(=O)c1ccc(N/N=C2\C(=O)Nc3ccc(Cl)cc32)cc1 | 75.5% | 5.27% | 5.11% | 18.5% | 65.7% | 21.2% | 67.5% | 16.8% | 56.9% | 1.38%

Compound | inhibition [1] | inhibition [2] | inhibition [3] | inhibition [4] | inhibition [5] | inhibition [6] | inhibition [7] | inhibition [8] | inhibition [9] | inhibition [10]
COc1cccc(-n2nc(C)c3c(N/N=C(\C)c4ccncc4)ncnc32)c1 | 4.83% | -0.14% | -0.11% | 1.43% | 6.12% | 1.29% | 1.63% | 1.78% | 3.56% | -0.95%
CC(C)c1ccc2c(c1)NC(=O)/C2=N/Nc1ccc(S(N)(=O)=O)cc1 | 62.3% | 0.83% | 1.72% | 10.1% | 48.9% | 1.52% | 11.2% | 1.12% | 9.13% | -0.9%
CCCN1CCCC(c2ccc(Nc3nc(Nc4cc(F)ccc4C(N)=O)c4cc[nH]c4n3)c(OC)c2)C1 (stereo not given) | 80.8% | 9.59% | 33.4% | 28.3% | 71.7% | 10.2% | 41% | 6.09% | 10.6% | -1.66%
COc1cc(/C=N/Nc2ncnc3c2cnn3C(C)C)ccc1O | 21.4% | 2.16% | 1.21% | 6.6% | 19.1% | 1.8% | 7.78% | 1.29% | 8.02% | 0.35%
OCc1ccc(-c2nc(-c3ccccn3)c(-c3ccc4c(c3)OCO4)[nH]2)cc1 | 6.4% | 5.12% | 4.13% | 5.77% | 7.23% | 6.59% | 6.27% | 8.49% | 4.84% | -1.45%
COC(=O)c1cncc(/C=C/c2c(C)cc(O)cc2C)c1 | 18.8% | 4.72% | 4.21% | 5.24% | 14.9% | 7.04% | 9.84% | 7.02% | 9.92% | -1.08%
COc1cc(Nc2nccc(-c3cnn4ncccc34)n2)cc(OC)c1 | 78.9% | 3.92% | 26.4% | 20.6% | 71.9% | 5.52% | 35.6% | 5.54% | 29.6% | 0.99%
CCS(=O)(=O)c1ccc(OC)c(Nc2ncc(-c3cccc(OC)c3)o2)c1 | 25.9% | 2.58% | 3.57% | 5.68% | 16.8% | 6.63% | 10.6% | 6.69% | 7.22% | -1.42%
Cc1cc(Cl)cc2c1NC(=O)C2=NNc1ccc(S(N)(=O)=O)cc1 | 56.5% | 3.39% | 2.09% | 10% | 42.5% | 4.01% | 7.11% | 3.69% | 6.48% | 0.59%
CCn1c(-c2nonc2N)nc2ccc(F)cc21 | 9.77% | 9.94% | 7.03% | 6.88% | 9.59% | 5.88% | 5.97% | 6.38% | 6.55% | -1.73%
c1ccc(Cc2nc3ccc(Nc4ncnc5ccccc45)cc3[nH]2)cc1 | 10% | 2.72% | 2.98% | 4.23% | 9.55% | 4.48% | 8.56% | 5.09% | 8.29% | -0.58%
NS(=O)(=O)c1cccc(Nc2cc(-c3ccc(F)cc3)n[nH]2)c1 | 69.9% | 5.05% | 3.82% | 14.6% | 59.5% | 8.09% | 16.1% | 7.41% | 13.4% | -0.02%
N#Cc1c(NC(=O)c2ccccc2F)sc2c1CCCC2 | -0.82% | 0.34% | -0.71% | -1.75% | -2.13% | -0.37% | 3.02% | -3.35% | 1.41% | -0.08%
NS(=O)(=O)c1ccc(NC=C2C(=O)Nc3ccc4ncsc4c32)cc1 | 79% | 17.5% | 68.3% | 62.9% | 78.9% | 74.5% | 80.4% | 73.1% | 78.2% | 62.1%
Oc1cccc(-c2nc(-c3ccccc3)[nH]c2-c2ccncc2)c1 | 11.6% | 5.08% | 4.94% | 5.57% | 8.96% | 5.39% | 8.96% | 5.44% | 7.6% | 0.83%
NS(=O)(=O)c1ccc(Nc2cc(-c3cccc(O)c3)n[nH]2)cc1 | 17.6% | 7.97% | 5.67% | 8% | 18.6% | 9.01% | 16.1% | 8.2% | 13.4% | -1.36%
